According to PubChem BioAssay AID686978 (National Center for Advancing Translational Sciences (NCATS), 2013):
Among all 420,000 compounds or so, about 64,000 (15%) were called active. Another 27% or so got no clear call; they are omitted. Not all results are given here. Values without a mark were called inactive. Calls come from the whole dose curve; as a rule, active = well fitted inhibition curve with a large enough effect; inconclusive = small, poorly fitted or top-dose-only effect; inactive = flat fitted curve, though single readings scatter.

Test: qHTS for Inhibitors of human tyrosyl-DNA phosphodiesterase 1 (TDP1): qHTS in cells in absence of CPT; note: nearly all actives have a fitted effect of over 55% in size
Conditions: DT40 Tdp1-/- hTDP1 cells, no CPT, ATP luminescence, 48 h; activity change, negative = growth inhibition: at 46.2 µM (top of the series)
In short: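 Seeded 400 DT40-hTDP1 cells/well (vehicle DMSO, no 20 nM CPT); pinned compounds; ≥48 hr at 37 °C; CellTiter-Glo luminescence as viability measure.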
% is set by controls: 0 for no effect and ±100 for the full control effect; potency is the fitted concentration of half-maximal effect.

SMILES | activity change, negative = growth inhibition [%] | Potency
O=C(OCC(=O)N1CCN(C(=O)c2ccco2)CC1)c1cccc(O)c1 | 3.71 | –
CCOC(=O)c1cc(-c2ccccc2)n(-c2cccc(C(=O)Nc3cc(OC)cc(OC)c3)c2)c1C | -16.9 | –
CC(=O)Nc1ccc(OCC(=O)NCc2ccc(C)cc2)cc1 | 11.6 | –
O=C1c2cccc3cccc(c23)C(=O)N1CCCCCc1n[nH]c(=S)o1 | -12.8 | –
O=C(CCNS(=O)(=O)c1ccccc1)NCCCc1ccccc1 | 15.1 | –
COc1cccc(/C=C2\SC(=S)N(CCCC(=O)N3CCOCC3)C2=O)c1 | – | 18.4 µM (active)
COc1cccc(-n2cc3c(c2-c2ccccc2)c(=O)n(C)c(=O)n3C)c1 | – | 11.6 µM (active)
COc1ccc2[nH]c3c(c2c1)CCN1C(=O)C(CC(=O)NCCc2ccccn2)C[C@H](C(=O)N2CCOCC2)[C@@]31C (some centres undefined) | -1.15 | –
CCn1c(SCC(=O)Nc2ccc3c(c2)OCCO3)nnc1C(C)C | -12.3 | –
Cc1cccc(N2C(=O)SC(N(CC(=O)O)c3cccc(C)c3)C2=O)c1 (centres undefined) | -11.3 | –
COc1ccccc1-n1c(SCC(=O)Nc2cccc(C(=O)O)c2)nnc1-c1ccccc1O | -7.49 | –
O=C(COCc1cc(-c2ccc3c(c2)OCO3)on1)N1CCN(c2cccc(Cl)c2)CC1 | -1.5 | –
Cc1nnc(SCC2=C(C(=O)O)N3C(=O)C(NC(=O)Cn4nc(C)c(Cl)c4C)C3SC2)s1 (centres undefined) | 3.68 | –
CCOC(=O)c1c(NC(=O)c2cccs2)sc(C)c1C | -3.76 | –
CC(C)(C)OC(=O)CNC(=O)c1[nH]cnc1C(=O)N[C@@H](CCCCN)C(=O)OC(C)(C)C | -11.3 | –
CC(=O)c1nc2ccccc2n1Cc1ccccc1 | -0.649 | –
CCSc1nc2c(c(=O)[nH]1)C(c1cccnc1)C(C(=O)OC(C)C)=C(C)N2 (centres undefined) | -29 | –
S=c1[nH]nc(-c2cccs2)n1/N=C/c1cccs1 | -2.22 | –
CNC[C@H]1OCc2cnnn2CCCC(=O)N([C@H](C)CO)C[C@@H]1C | 14.2 | –
COC(=O)c1ccc(NC(=O)c2cc3c(CO)cnc(C)c3oc2=Nc2cccc(C(N)=O)c2)cc1 | -22.8 | –
COc1cccc(NC(=O)COC(=O)CCOc2ccccc2OC)c1 | 10.3 | –
O=C(Nn1c(-c2ccc(Cl)cc2)nc2ccccc2c1=O)c1cccnc1Cl | 2.46 | –
Cc1sc2c(c1C)c(=O)n(-c1ccccc1)c1nncn21 | -26.5 | –
CCN(CC)CCN1C(=O)C(=O)/C(=C(/O)c2ccc(OC)c(OC)c2)C1c1ccccn1 (centres undefined) | -8.13 | –
CC(=O)Oc1ccc(OC(C)=O)c2c1C1C=CC2CC1 | – | 16.4 µM (active)
CC(C)CCNC(=O)Cn1c(=O)oc2cc(S(=O)(=O)N3CC(C)CC(C)C3)ccc21 (centres undefined) | – | 16.4 µM (active)

SMILES | activity change, negative = growth inhibition [%] | Potency
COc1cc(Cl)c(C)cc1Nc1nnc(-n2nc(C)cc2C)c2ccccc12 | -24 | –
O=C(Nc1cccc(S(=O)(=O)N2CCCC2)c1)c1cncc(Br)c1 | – | 13 µM (active)
COCc1cc(C)nc(SCC(=O)Nc2cccc(C)c2)c1C#N | -5.04 | –
CCN(C(=O)Cc1c(C(=O)O)n(CC)c2ccccc12)c1ccccc1C | -6.5 | –
O=C(CSc1cn(CC(=O)N2CCOCC2)c2ccccc12)Nc1ccccc1 | -19.5 | –
CC1Cc2ccccc2N1S(=O)(=O)c1ccc(Cl)nc1 (centres undefined) | -14.7 | –
CNC(=S)N1CCC(NC(=O)C(Cc2ccc(F)cc2)NC(C)=O)CC1 (centres undefined) | -8.04 | –
Cc1cc(C)c(S(=O)(=O)Nc2c(C)n(C)n(-c3ccccc3)c2=O)cc1[N+](=O)[O-] | -2.01 | –
C=CCc1ccccc1OCC(O)CN1CCN(CCO)CC1 (centres undefined) | 20.7 | –
Cc1nc(COc2cc3oc(=O)cc(C)c3cc2Cl)cs1 | -27.1 | –
O=C(O)c1cc(S(=O)(=O)Nc2ccc3cn[nH]c3c2)ccc1Br | 7.47 | –
CCC(C)(C)NC(=O)CN(C(=O)CCC(=O)Nc1cc(C)ccn1)c1ccc2c(c1)OCCO2 | -8.85 | –
COc1ccc(S(=O)(=O)N2CCN(CC(=O)N3c4ccccc4CC3C)CC2)cc1OC (centres undefined) | -5.83 | –
COc1ccc(S(=O)(=O)N2CCC(C(=O)OCC(=O)c3ccccc3)CC2)cc1[N+](=O)[O-] | -10.2 | –
COc1ccc(C2/C(=C(/O)c3ccccc3)C(=O)C(=O)N2C)c(OC)c1 (centres undefined) | -1 | –
COc1cccc(-c2cccc(NC(=O)C3CCN(C4CCC4)CC3)c2)c1 | 3.26 | –
CC(NC(=O)c1cccc(S(=O)(=O)N2CCc3ccccc3C2)c1)c1ccco1 (centres undefined) | -22.5 | –
Cc1nc2ccc(S(=O)(=O)NC(C(=O)NCc3ccccc3Cl)C(C)C)cc2s1 (centres undefined) | -0.153 | –
Cc1ccc(S(=O)(=O)N/N=C\c2cc3c(cc2[N+](=O)[O-])OCO3)cc1 | – | 18.4 µM (active)
CCOc1cc(/C=N/NC(=O)c2c(C)nc3ccc(Cl)cn23)ccc1O | – | 8.2 µM (active)
O=C(NC1CCN(Cc2ccccc2)CC1)c1ccccc1F | -1.29 | –
COc1cccc(N2CC(C(=O)Nc3c(C)cccc3C)CC2=O)c1 (centres undefined) | -17.9 | –
COc1ccccc1N1CC(C(=O)Nc2ccc(S(=O)(=O)N3CCOCC3)cc2)CC1=O (centres undefined) | 11.5 | –
CSCCC(NS(=O)(=O)/C=C/c1ccccc1)C(=O)N1CCC(C)CC1 (centres undefined) | -17 | –
CC1CCCN(C(=O)CN2C(=O)c3ccccc3S2(=O)=O)C1 (centres undefined) | -10.2 | –
CCOCCCNC(=O)c1cc2c(=O)n3ccccc3nc2s1 | 4.13 | –

SMILES | activity change, negative = growth inhibition [%] | Potency
CCN(CC)S(=O)(=O)c1ccc(N(C)Cc2ccc(C(F)(F)F)cc2)nc1 | – | 13 µM (active)
CCOc1ccccc1NC(=O)CCc1nnc2ccc(NCc3ccco3)nn12 | -19.2 | –
COc1ccc(OCC(=O)OCC(=O)Nc2ccc(S(=O)(=O)N3CCCCC3)cc2)cc1 | 3.34 | –
CCOC(=O)c1sc2nc(C)[nH]c(=O)c2c1C | -15.4 | –
COc1ccc(CN2C(=O)C(CC(=O)NCCN3CCOCC3)CC(C(=O)N(C(C)C)C(C)C)=C2C)cc1 (centres undefined) | -2.68 | –
COc1cc(C(=O)N2C(=O)c3cccc(N)c3C2=O)cc(OC)c1OC | 8.82 | –
Cc1cccc(OCC(=O)N(Cc2ccc(C(C)C)cc2)Cc2ccco2)c1C | – | 20.6 µM (active)
Nc1nc(SCc2ccccc2Cl)n[nH]1 | -17.1 | –
Cc1cccc(C(=O)c2cccc(C)c2)c1 | -9.07 | –
O=[N+]([O-])c1ccc2nc(-c3ccccn3)[nH]c2c1 | – | 1.16 µM (active)
CCOC(=O)CSc1nnc(-c2ccncc2)o1 | -15.1 | –
CC(C)c1cc(Cn2c3ccccc3c(=O)n2C(C)Cn2cc(C3CC3)nn2)on1 (centres undefined) | 6.1 | –
NS(=O)(=O)c1ccc(NC(=O)C(=O)Nc2ccc3nc4n(c(=O)c3c2)CCCCC4)cc1 | 8.65 | –
COc1ccccc1NC(=O)CCC(=O)OC(C)C(=O)c1ccccc1 (centres undefined) | 10.1 | –
c1ccc2c(c1)OCC(c1nn3cnnc3s1)O2 (centres undefined) | 9.7 | –
Cc1ccc2c(c1)N(CC(=O)NCCc1ccc(Cl)cc1)C(=O)c1cccnc1O2 | – | 1.16 µM (active)
Cc1ccc(S(=O)(=O)N2[C@@H](c3cccc(Cl)c3)C(C(=O)O)=CC[C@H]2c2ccc(Cl)c(Cl)c2)cc1 | -23.6 | –
COC(=O)c1cccc(NC(=O)CSc2nc(C)cc(=O)[nH]2)c1 | 1.31 | –
COc1ccc(NC(=O)c2oc3ccc(S(=O)(=O)N4CCOCC4)cc3c2C)cc1 | – | 10.3 µM (active)
COc1ccc(C(C)(O)c2nc(-c3cc(F)cc(F)c3)cs2)cc1 (centres undefined) | – | 16.4 µM (active)
Cc1ccc(CNC(=O)CCC(=O)N2CC(C)Sc3ccccc32)cc1 (centres undefined) | -18 | –
COc1cc(/C=N/Nc2ccc(C)cc2)cc(Br)c1O | 4.09 | –
CC(NC(=O)c1ccccc1)C(=O)Nc1ccccc1 (centres undefined) | 0.972 | –
OCCN1CCN(c2nnc(-c3ccccc3)c3ccccc23)CC1 | 9.89 | –
O=C(COc1ccc(F)cc1)N(CC1=CCS(=O)(=O)C1)c1ccccc1 | -26.4 | –
N/C(Cc1ccc([N+](=O)[O-])cc1)=N\OC(=O)COc1ccc2ccccc2c1 | -4.59 | –

SMILES | activity change, negative = growth inhibition [%] | Potency
CSc1ncccc1C(=O)NCc1ccccc1Cl | 6.16 | –
C#CCN1C(=O)C(O)(CC(=O)c2cc(OC)ccc2OC)c2ccccc21 (centres undefined) | – | 16.4 µM (active)
CCN(CC)C(=O)CSc1nc2ccccc2o1 | 1.48 | –
CCn1ccnc1CN(C)Cc1nc(-c2ccc3c(c2)OCO3)no1 | -24.4 | –
CC(C)CC(=O)NCC(c1ccc2c(c1)OCO2)N1CCN(c2ccc(F)cc2)CC1 (centres undefined) | – | 25.9 µM (active)
Nc1nc(SCc2ccc([N+](=O)[O-])cc2)c2ncn(C3OC(CO)C(O)C3O)c2n1 (centres undefined) | -26.2 | –
Cc1nc2nc(COc3ccccc3)[nH]n2c(=O)c1C | -18.5 | –
Cc1ccc(-n2c(=O)cc(N3CCN(Cc4ccccc4)CC3)[nH]c2=O)cc1 | -10.6 | –
Cc1ccc([C@@H]2CC(=O)[C@@H]3CN(S(=O)(=O)c4ccc(C)cc4)[C@H](c4ccccc4F)C[C@@H]3N2S(=O)(=O)c2ccc(Cl)cc2)cc1 | -6.21 | –
Cc1ccc(N2C(=O)CC(Sc3ncn[nH]3)C2=O)cc1 (centres undefined) | – | 4.61 µM (active)
CC(=O)Nc1ccn(Cc2c(F)cccc2Cl)n1 | -21.4 | –
C=CCO/N=C(\C)c1c(O)c(C)c(-c2ccccc2)n(-c2ccccc2)c1=O | 4.5 | –
C=CC[C@@H](CC(=O)NCCO)C(=O)N[C@H](C)COC(=O)[C@@H](CC=C)CC(=O)OC(C)(C)C | -7.37 | –
COc1ccc2ncc3c(-c4ccc(C)c(C)c4)nn(CC(=O)NC4CCCC4)c3c2c1 | – | 6.51 µM (active)
CN(C(=O)CSc1nnc(-c2c[nH]c3ccccc23)o1)C1CCS(=O)(=O)C1 (centres undefined) | -10.9 | –
Cc1ccc(S(=O)(=O)NC(=O)Nc2nc(-c3ccc(F)c(F)c3)cs2)cc1 | -3.11 | –
COC(=O)C1=C(NC(=O)C(C)(C)C)CCS1 | -2.33 | –
CN(CC(=O)Nc1ccc(N2CCOCC2)cc1)CC(=O)Nc1ccccc1[N+](=O)[O-] | -5.19 | –
CCOc1cc(NS(=O)(=O)c2ccc(OC)cc2)c(OCC)cc1NC(C)=O | -14.7 | –
Cc1c(C(=O)Nc2cccc(Cl)c2)cn2c(nc3ccccc32)c1C#N | – | 11.6 µM (active)
CN1C(=O)C2(OCCCO2)c2cc(Cl)ccc21 | 7.23 | –
N#CCSc1nc2ccc(N3CCOCC3)cc2c(=O)n1CCc1ccccc1 | – | 20.6 µM (active)
Cc1ccc(S(=O)(=O)NCC(=O)N2CCOCCOCCOCCOCC2)cc1 | -0.131 | –
CCOc1ccc(NC(=O)Cn2c(=O)n(CCCC(=O)NCc3ccc4c(c3)OCO4)c(=O)c3ccccc32)cc1 | 1.6 | –
O=C(O)CCN1C(=O)CC2(CCCCC2)C1=O | -15.2 | –
S=c1nccc(-c2cc(Cl)sc2Cl)[nH]1 | -28 | –
